AC50 and outcome data for ten compounds are collected here from PubChem BioAssay (EPA / NIEHS).

Assay [1] addresses human Vasopressin 1A Receptor (V1A), AVPR1A (gene 552) (UniProt P37288). Put plainly: NVS_GPCR_hV1A: NovaScreen (NVS) G Protein-Coupled Receptor Assay for human Vasopressin 1A Receptor (V1A) (AID 2283284). The method in brief: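 Single-concentration duplicate screen at 25 uM, with concentration-response follow-up (top 50 uM) for actives. The assay measured displacement of a radioligand from human platelet-derived receptor after 1.5 h, detected by filtration and scintillation counting.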

The target in assay [2] is rat Adrenergic Receptor, Beta (Adrb), Non-selective Binding, Adrb1 (gene 24925) (UniProt P18090). Description: NVS_GPCR_rAdrb_NonSelective: NovaScreen (NVS) G Protein-Coupled Receptor Assay for rat Adrenergic Receptor, Beta (Adrb), Non-selective Binding (AID 2283298). Put shortly: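 Rat cortical membranes incubated 1 h with beta-adrenergic radioligand and test chemical; bound ligand measured by filtration and scintillation counting. Screen at 25 uM duplicate, then concentration series with 50 uM maximum; loss of signal versus DMSO.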

Assay [3] relates to 5-hydroxytryptamine receptor 2C (pig). Put plainly: NVS_GPCR_p5HT2C: NovaScreen (NVS) G Protein-Coupled Receptor Assay for pig Serotonin, 5-Hydroxytryptamine Receptor 2C (5HT2C) (AID 2283288). The method in brief:
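Radioligand displacement on membranes from pig choroid plexus, detected by filter scintillation counting after 1 h. Tested first at a single 25 uM in duplicate, then in concentration-response for actives; DMSO served as baseline.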

In assay [4] the target is human Opioid Receptor Mu (Opiate Mu), OPRM1 (gene 4988) (UniProt P35372). Put plainly: NVS_GPCR_hOpiate_mu: NovaScreen (NVS) G Protein-Coupled Receptor Assay for human Opioid Receptor Mu (Opiate Mu) (AID 2283290).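 Note: hits lower bound tracer signal versus DMSO meaning displacement of the ligand.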 The method in brief:
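Primary screen in duplicate at 25 uM, with actives followed in concentration series. CHO-derived receptor membranes, cell-free; bound radioligand read by scintillation counting after filtration at 2.5 h, decrease scored against DMSO.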

The target of assay [5] is guinea pig Serotonin, 5-Hydroxytryptamine Receptor 4 (5HT4), HTR4 (gene 100135548) (UniProt O70528). Put plainly: NVS_GPCR_g5HT4: NovaScreen (NVS) G Protein-Coupled Receptor Assay for guinea pig Serotonin, 5-Hydroxytryptamine Receptor 4 (5HT4) (AID 2283294). Put shortly:
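Compounds first screened in duplicate at 25 uM, actives followed up in concentration series. Binding measured as displacement of specific radioligand from guinea pig striatal membranes, 1 h, filter-based scintillation read-out versus DMSO baseline.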

Assay [6] deals with mouse Cholecystokinin, CCK1 Receptor (CCKA), Cckar (gene 12425) (UniProt O08786). Description: NVS_GPCR_mCCKAPeripheral: NovaScreen (NVS) G Protein-Coupled Receptor Assay for mouse Cholecystokinin, CCK1 Receptor (CCKA) (AID 2283285). The method in brief: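 Chemicals were first screened in duplicate at 25 uM, with those meeting threshold (e.g., 30% inhibition) retested in singleton concentration series to 50 uM maximum. Binding of radioligand to mouse pancreatic membranes was read after 2 h by filtration and scintillation counting.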

Assay [7] has as its target mouse Cholecystokinin, CCK2 Receptor (CCKB), Cckbr (gene 12426) (UniProt P56481). Put plainly: NVS_GPCR_mCKKBCentral: NovaScreen (NVS) G Protein-Coupled Receptor Assay for mouse Cholecystokinin, CCK2 Receptor (CCKB) (AID 2283293). The method in brief: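 Mouse forebrain membrane preparation incubated 2 h with chemical and radioligand; bound radioactivity counted after filtration. Single-concentration duplicate screen at 25 uM, then concentration series to 50 uM max for hits, DMSO as baseline.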

The test system of assay [8] is rat Adrenergic, Alpha 1B Receptor (Adra1B), gene 24173. Description: NVS_GPCR_rAdra1B: NovaScreen (NVS) G Protein-Coupled Receptor Assay for rat Adrenergic, Alpha 1B Receptor (Adra1B) (AID 2283297). The method in brief:
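Filter-binding radioligand competition on membranes from rat liver, read after 1 h by scintillation counting. Single-concentration duplicate screen at 25 uM, followed by concentration-response on actives, normalised to DMSO.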

Assay [9] has as its target rat Gamma-Aminobutyric Acid Type B Receptor (GABBR), Gabbr1 (gene 81657) (UniProt Q9Z0U4). Description: NVS_GPCR_rGABBR: NovaScreen (NVS) G Protein-Coupled Receptor Assay for rat Gamma-Aminobutyric Acid Type B Receptor (GABBR) (AID 2283301). Put shortly: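 Rat cortical membrane preparation, competitive radioligand binding for 1 h with filtration and scintillation readout. Actives from duplicate single-point 25 uM screening proceeded to concentration series with 50 uM top concentration.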

The target of assay [10] is rat Somatostatin Receptor (SST), Sstr1 (gene 25033) (UniProt P28646). Description: NVS_GPCR_rSST: NovaScreen (NVS) G Protein-Coupled Receptor Assay for rat Somatostatin Receptor (SST) (AID 2283314). The method in brief:
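Single-concentration duplicate screen (25 uM), then concentration-response up to 50 uM for chemicals passing a threshold such as 30% inhibition. Membranes came from rat forebrain. Binding was measured 1 h post-dose by filter radiodetection and scintillation, relative to DMSO.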

In assay [11] the target is rat Serotonin, 5-Hydroxytryptamine Receptor 1 (5HT1), Non-Selective Binding, Htr1a (gene 24473) (UniProt P19327). Description: NVS_GPCR_r5HT1_NonSelective: NovaScreen (NVS) G Protein-Coupled Receptor Assay for rat Serotonin, 5-Hydroxytryptamine Receptor 1 (5HT1), Non-Selective Binding (AID 2283286). The method in brief: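 Binding of a radioligand to rat cortex membranes is read by filtration and scintillation counting after 1 h. Compounds were screened at 25 uM in duplicate. Actives were then titrated to a top of 50 uM. DMSO is the baseline.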

The target of assay [12] is rat Serotonin, 5-Hydroxytryptamine Receptor (5HT), Non-Selective Binding, Htr1a (gene 24473) (UniProt P19327). Description: NVS_GPCR_r5HT_NonSelective: NovaScreen (NVS) G Protein-Coupled Receptor Assay for rat Serotonin, 5-Hydroxytryptamine Receptor (5HT), Non-Selective Binding (AID 2283295). The method in brief:
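Rat cortex membrane preparation incubated 1 h with radioligand and test chemical; bound radioactivity counted after filtration. Screening began in duplicate at 25 uM with concentration-series follow-up; fitting relative to DMSO.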

For assay [13], the target named is rat Histamine Receptor (H3), Hrh3 (gene 85268) (UniProt Q9QYN8). Description: NVS_GPCR_rH3: NovaScreen (NVS) G Protein-Coupled Receptor Assay for rat Histamine Receptor (H3) (AID 2283303). The method in brief:
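Filter-binding radioligand competition on rat forebrain membranes, 1 h incubation; compounds screened at 25 µM in duplicate and followed in concentration series to 50 µM, loss of bound signal vs DMSO.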

The target of another assay is Adra2b (gene 24174) (UniProt P19328). Put plainly: NVS_GPCR_rmAdra2B: NovaScreen (NVS) G Protein-Coupled Receptor Assay for hybird cells Adrenergic, Alpha 2B Receptor (Adra2B) (AID 2283306). Put shortly:
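Compounds screened first at 25 uM in duplicate, with actives followed up in concentration-response; specific radioligand displacement from hybrid neuroglioma/blastoma cell membrane preparations measured by filter scintillation counting after 1 h, normalized to DMSO.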

Assay [14] deals with rabbit Platelet Activating Factor Receptor (PAF), gene 100354046. Description: NVS_GPCR_rabPAF: NovaScreen (NVS) G Protein-Coupled Receptor Assay for rabbit Platelet Activating Factor Receptor (PAF) (AID 2283287). Put shortly: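 Rabbit platelet membrane preparation; radioligand displacement read by filter-based scintillation counting 1 h after dosing, loss of signal versus DMSO. Primary screen in duplicate at 25 uM, actives followed up in concentration series.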

The target of assay [15] is rat Neurokinin-3 Receptor (NK3), Tacr3 (gene 24808) (UniProt P16177). Put plainly: NVS_GPCR_rNK3: NovaScreen (NVS) G Protein-Coupled Receptor Assay for rat Neurokinin-3 Receptor (NK3) (AID 2283310). Put shortly:
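Filter-based radioligand displacement on rat cortex membrane preparations, read by scintillation 2 h post-dose. Chemicals first tested in duplicate at 25 uM; actives followed up in concentration series with a 50 uM maximum.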

Assay [16] deals with rat Adrenergic, Alpha 1A Receptor (Adra1A), Adra1a (gene 29412) (UniProt P43140). Put plainly: NVS_GPCR_rAdra1A: NovaScreen (NVS) G Protein-Coupled Receptor Assay for rat Adrenergic, Alpha 1A Receptor (Adra1A) (AID 2283296). The method in brief:
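Filter radiodetection after 1 h competitive binding on CEC-pretreated rat cortical membranes. Duplicate single-point screening at 25 uM; active chemicals retested across concentration series.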

Structures are written as SMILES. Inconclusive results are not listed. The source made the active and inactive calls. Rule for the calls: active = hit-call score of the fitted dose curve at least 0.9, where 1 is the maximum; inconclusive = response in the unintended direction; inactive = score below 0.9.

Chain of mouse Cholecystokinin, CCK1 Receptor (CCKA), Cckar (gene 12425) (O08786 whole entry, looked up): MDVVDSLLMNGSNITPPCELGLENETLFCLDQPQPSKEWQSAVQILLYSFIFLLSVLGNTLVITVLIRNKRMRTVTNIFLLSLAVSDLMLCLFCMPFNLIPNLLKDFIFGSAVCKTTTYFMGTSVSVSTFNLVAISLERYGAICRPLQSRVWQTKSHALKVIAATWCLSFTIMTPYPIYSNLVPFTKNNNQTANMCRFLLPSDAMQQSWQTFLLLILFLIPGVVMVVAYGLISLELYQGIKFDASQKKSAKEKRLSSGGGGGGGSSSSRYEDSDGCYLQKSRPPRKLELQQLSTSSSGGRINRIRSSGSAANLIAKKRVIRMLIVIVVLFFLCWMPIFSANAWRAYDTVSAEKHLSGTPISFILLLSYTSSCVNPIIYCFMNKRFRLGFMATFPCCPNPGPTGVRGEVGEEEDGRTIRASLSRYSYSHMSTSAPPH
Chain of human Opioid Receptor Mu (Opiate Mu), OPRM1 (gene 4988) (P35372 whole entry, looked up): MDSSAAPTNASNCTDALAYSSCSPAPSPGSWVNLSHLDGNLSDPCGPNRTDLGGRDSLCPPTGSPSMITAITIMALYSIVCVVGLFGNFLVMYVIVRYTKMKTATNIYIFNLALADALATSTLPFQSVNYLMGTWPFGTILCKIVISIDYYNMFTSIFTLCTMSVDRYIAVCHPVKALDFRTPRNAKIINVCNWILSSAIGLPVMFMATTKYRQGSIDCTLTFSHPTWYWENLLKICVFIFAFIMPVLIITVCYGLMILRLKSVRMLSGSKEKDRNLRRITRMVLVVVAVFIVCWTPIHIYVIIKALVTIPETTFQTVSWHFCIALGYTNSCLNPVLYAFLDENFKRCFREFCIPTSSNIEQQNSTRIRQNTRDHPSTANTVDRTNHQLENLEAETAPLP
Chain of guinea pig Serotonin, 5-Hydroxytryptamine Receptor 4 (5HT4), HTR4 (gene 100135548) (O70528 whole entry, looked up): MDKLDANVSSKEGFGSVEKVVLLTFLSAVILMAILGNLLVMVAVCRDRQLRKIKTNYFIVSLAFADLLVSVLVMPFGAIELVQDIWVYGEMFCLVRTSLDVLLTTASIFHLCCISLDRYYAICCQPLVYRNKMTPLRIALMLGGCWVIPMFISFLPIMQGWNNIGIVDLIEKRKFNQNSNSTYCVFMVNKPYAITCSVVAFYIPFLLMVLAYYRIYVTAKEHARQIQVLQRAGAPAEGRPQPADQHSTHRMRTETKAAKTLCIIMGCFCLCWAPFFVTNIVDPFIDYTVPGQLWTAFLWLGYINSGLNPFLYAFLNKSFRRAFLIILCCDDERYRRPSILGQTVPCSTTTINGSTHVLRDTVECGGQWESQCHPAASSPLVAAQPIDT
Chain of rat Adrenergic Receptor, Beta (Adrb), Non-selective Binding, Adrb1 (gene 24925) (P18090 whole entry, looked up): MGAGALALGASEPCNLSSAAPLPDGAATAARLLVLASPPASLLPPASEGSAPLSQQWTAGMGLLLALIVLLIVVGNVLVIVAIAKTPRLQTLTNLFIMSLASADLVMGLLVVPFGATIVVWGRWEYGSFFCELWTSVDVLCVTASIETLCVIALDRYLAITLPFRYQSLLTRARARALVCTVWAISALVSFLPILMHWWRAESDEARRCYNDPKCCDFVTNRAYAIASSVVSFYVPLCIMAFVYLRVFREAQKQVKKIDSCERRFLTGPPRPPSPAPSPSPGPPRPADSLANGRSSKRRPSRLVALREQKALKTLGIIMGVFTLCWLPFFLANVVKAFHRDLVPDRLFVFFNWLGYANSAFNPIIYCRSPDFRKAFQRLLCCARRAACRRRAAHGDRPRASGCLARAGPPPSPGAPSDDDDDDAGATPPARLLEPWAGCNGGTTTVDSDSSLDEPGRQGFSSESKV
Chain of rat Serotonin, 5-Hydroxytryptamine Receptor (5HT), Non-Selective Binding, Htr1a (gene 24473) (P19327 whole entry, looked up): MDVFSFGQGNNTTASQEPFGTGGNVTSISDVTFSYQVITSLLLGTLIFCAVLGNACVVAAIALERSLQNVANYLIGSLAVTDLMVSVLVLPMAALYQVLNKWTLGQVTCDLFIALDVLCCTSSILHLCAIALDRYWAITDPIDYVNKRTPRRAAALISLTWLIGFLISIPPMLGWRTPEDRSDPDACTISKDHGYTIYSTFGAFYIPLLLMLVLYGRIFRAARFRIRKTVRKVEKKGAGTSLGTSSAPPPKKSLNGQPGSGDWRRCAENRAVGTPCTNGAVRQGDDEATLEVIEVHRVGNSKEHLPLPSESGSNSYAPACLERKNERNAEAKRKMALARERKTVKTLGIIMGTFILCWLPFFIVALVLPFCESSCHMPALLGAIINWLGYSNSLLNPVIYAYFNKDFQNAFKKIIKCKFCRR
Chain of rat Serotonin, 5-Hydroxytryptamine Receptor 1 (5HT1), Non-Selective Binding, Htr1a (gene 24473) (P19327 whole entry, looked up): as above
Chain of rat Histamine Receptor (H3), Hrh3 (gene 85268) (Q9QYN8 whole entry, looked up): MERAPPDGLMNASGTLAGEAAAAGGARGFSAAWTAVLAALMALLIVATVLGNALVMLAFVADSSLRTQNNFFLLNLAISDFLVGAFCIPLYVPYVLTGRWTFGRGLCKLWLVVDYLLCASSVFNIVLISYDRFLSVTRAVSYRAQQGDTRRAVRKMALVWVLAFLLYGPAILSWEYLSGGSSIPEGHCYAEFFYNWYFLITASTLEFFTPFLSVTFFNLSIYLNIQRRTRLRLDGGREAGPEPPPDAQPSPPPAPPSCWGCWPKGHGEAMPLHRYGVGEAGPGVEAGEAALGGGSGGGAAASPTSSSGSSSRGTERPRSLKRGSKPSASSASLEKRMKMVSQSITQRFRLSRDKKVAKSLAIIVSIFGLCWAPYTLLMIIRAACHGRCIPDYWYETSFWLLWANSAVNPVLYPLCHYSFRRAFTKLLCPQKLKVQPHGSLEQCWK
Chain of Adra2b (gene 24174) (P19328 whole entry, looked up): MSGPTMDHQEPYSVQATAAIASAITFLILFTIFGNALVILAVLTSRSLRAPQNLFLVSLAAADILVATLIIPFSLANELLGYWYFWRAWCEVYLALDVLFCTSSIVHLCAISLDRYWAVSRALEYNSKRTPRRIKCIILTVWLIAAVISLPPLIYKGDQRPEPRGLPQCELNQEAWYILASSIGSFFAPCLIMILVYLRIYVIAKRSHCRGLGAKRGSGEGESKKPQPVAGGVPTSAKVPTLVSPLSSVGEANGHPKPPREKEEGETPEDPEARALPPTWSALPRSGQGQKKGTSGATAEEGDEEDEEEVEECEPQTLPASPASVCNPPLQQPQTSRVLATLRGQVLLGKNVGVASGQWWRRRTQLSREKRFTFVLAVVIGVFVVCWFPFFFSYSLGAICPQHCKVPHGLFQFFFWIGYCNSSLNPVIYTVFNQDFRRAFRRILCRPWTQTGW
Chain of rat Somatostatin Receptor (SST), Sstr1 (gene 25033) (P28646 whole entry, looked up): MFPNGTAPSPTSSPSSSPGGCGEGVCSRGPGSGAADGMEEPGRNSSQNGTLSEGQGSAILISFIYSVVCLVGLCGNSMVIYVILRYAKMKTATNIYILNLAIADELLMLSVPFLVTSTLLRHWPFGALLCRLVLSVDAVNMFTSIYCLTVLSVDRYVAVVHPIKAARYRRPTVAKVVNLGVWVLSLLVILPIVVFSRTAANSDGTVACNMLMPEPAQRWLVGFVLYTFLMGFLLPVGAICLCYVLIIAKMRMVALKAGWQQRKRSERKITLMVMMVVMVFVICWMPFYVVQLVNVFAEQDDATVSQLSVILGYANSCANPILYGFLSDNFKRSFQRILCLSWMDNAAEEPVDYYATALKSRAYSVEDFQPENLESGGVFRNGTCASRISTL
Chain of human Vasopressin 1A Receptor (V1A), AVPR1A (gene 552) (P37288 whole entry, looked up): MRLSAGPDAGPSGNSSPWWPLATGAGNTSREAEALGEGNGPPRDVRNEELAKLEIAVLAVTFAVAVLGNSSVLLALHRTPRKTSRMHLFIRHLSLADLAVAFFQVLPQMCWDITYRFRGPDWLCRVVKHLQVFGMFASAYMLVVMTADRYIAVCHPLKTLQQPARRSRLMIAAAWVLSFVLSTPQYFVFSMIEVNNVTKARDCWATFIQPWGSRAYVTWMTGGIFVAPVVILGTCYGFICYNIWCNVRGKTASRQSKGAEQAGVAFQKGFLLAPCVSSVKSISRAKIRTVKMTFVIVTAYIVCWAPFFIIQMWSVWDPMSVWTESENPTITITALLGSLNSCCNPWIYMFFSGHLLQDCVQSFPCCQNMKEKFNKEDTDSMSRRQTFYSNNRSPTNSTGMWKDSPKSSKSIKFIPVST
Chain of rat Neurokinin-3 Receptor (NK3), Tacr3 (gene 24808) (P16177 whole entry, looked up): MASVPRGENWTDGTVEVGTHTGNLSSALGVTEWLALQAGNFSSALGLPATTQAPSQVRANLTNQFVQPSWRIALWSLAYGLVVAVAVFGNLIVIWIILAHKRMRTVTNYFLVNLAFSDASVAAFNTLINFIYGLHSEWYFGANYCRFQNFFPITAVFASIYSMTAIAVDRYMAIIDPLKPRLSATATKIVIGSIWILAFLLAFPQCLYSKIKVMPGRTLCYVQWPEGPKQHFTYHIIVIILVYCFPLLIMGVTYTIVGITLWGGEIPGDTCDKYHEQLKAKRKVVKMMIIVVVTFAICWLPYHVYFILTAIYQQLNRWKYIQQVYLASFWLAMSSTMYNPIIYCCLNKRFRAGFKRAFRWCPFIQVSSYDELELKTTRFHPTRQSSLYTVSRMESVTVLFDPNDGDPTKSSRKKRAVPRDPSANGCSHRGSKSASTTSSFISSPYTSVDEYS

What is called AC50 is the concentration at which the activity in the assay is half-maximal. With `Cc1ccc(O)cc1`, the AC50 in [1] is 22.1 µM (active). Moreover, the result in assay [2] was inactive.

For `CCCCCCc1ccc(O)cc1O`, the AC50 in assay [3] is 16.7 µM (active); in assay [5], 36.6 µM (active). Further, in assay [4], the compound was called inactive.

Regarding `CCc1cc(SCc2sc(-c3ccc(C(F)(F)F)cc3)nc2CN2CCN(c3ccc(OC)cc3)CC2)ccc1OCC(=O)O`, the AC50 was 7.03 µM (active) in [6], 4.54 µM (active) in assay [4] and 35.3 µM (active) in assay [7]. In addition, the result in assay [8], in assay [9] and in assay [10] was inactive.

In the case of `O=C(OC[C@H]1O[C@@H](OC(=O)c2cc(O)c(O)c(OC(=O)c3cc(O)c(O)c(O)c3)c2)[C@H](OC(=O)c2cc(O)c(O)c(OC(=O)c3cc(O)c(O)c(O)c3)c2)[C@@H](OC(=O)c2cc(O)c(O)c(OC(=O)c3cc(O)c(O)c(O)c3)c2)[C@@H]1OC(=O)c1cc(O)c(O)c(OC(=O)c2cc(O)c(O)c(O)c2)c1)c1cc(O)c(O)c(OC(=O)c2cc(O)c(O)c(O)c2)c1`, the AC50 in [6] is 12 µM (active).

In the case of `COC(=O)c1c(Cl)c(Cl)c(C(=O)OC)c(Cl)c1Cl`, the outcome in assay [3] was inactive.

With `CCCN(C1CCN(C(=O)C2CCNCC2)CC1)[C@@H]1CCc2ccc(OC)cc2C1`, the AC50 in assay [11] was 8.67 µM (active); in [5], 8.99 µM (active); in assay [12], 25 µM (active); in assay [8], 12.8 µM (active); in assay [2] it was 18.3 µM (active); in assay [13], 0.914 µM (active). Besides, in the assay with Adra2b (gene 24174), the AC50 is 7.66 µM (active).

As for `Cn1c(=O)c2c(ncn2C)n(C)c1=O`, the result in assay [3] was inactive.

Turning to `Cc1ccc(N)cc1O`, the compound was called inactive in assay [14].

With `CCOc1cccc(-n2cc(C(=O)N3CCN(c4cc(C(=O)O)c5ccccc5c4)CC3)nc2-c2ccc(C)cc2)c1`, the AC50 is 0.00589 µM (active) in [6], 23.8 µM (active) in assay [4] and 8.81 µM (active) in assay [15].

`Cc1[nH]cnc1C[C@H]1CCc2c(C)c3ccccc3n2C1=O`: the compound was called inactive in [11] and in [13]. The AC50 in assay [14] is 0.958 µM (active); in assay [3], 0.116 µM (active); in [4] it was 6.29 µM (active); in assay [5], 6.64 µM (active); in [12], 4.63 µM (active); in [16] it was 8.9 µM (active). Further, the half-maximal activity concentration (AC50) in [8] was 11.9 µM (active); in [2], 4.78 µM (active); with Adra2b (gene 24174) it was 3.68 µM (active).
